Values joined by “and” are separate entries in the source; they are usually repeats but may differ in a detail not shown here. Equal values may be shown once. Results filed as inconclusive are left out. Active and inactive are the calls of the source. Unless noted, calls come from the whole dose curve.
Tests used:
[1] = molecular target: Estrogen receptor (Homo sapiens) (UniProt P03372); assay: qHTS assay for small molecule agonists of estrogen receptor alpha signaling (AID 588514); note: nearly all actives have a fitted effect of over 70% in size; note: potency is the fitted concentration of half-maximal effect;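 for activation: 0% = vehicle only and 100% = reference agonist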
Sequence of Estrogen receptor (Homo sapiens) (P03372 whole entry, looked up): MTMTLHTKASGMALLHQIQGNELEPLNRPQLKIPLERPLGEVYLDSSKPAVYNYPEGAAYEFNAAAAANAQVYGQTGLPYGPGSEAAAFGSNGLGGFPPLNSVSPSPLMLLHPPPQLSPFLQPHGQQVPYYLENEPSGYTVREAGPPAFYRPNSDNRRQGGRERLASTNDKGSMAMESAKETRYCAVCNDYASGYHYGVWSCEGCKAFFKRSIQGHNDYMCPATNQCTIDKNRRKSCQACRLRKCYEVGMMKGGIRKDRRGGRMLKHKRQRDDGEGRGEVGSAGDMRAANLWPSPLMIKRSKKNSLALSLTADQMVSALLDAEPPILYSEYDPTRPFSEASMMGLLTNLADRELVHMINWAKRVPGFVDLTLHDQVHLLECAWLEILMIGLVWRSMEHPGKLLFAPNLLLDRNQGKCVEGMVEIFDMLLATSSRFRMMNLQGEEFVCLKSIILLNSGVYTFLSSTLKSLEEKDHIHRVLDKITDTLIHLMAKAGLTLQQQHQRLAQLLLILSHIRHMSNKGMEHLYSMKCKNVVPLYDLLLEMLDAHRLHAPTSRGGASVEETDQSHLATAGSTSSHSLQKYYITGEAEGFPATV
How it was run: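 Read-out: CCF4 fluorescence from a beta-lactamase reporter in ER-alpha-UAS-bla HEK 293 cells after 18 hrs of compound exposure at 37 C. Normalized to 20 nM 17-beta-estradiol (100%) and DMSO (0%).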

[2] = molecular target: Peroxisome proliferator-activated receptor gamma (Homo sapiens) (UniProt P37231); assay: qHTS assay for small molecule antagonists of peroxisome proliferator-activated receptor gamma signaling (AID 588537; active = well fitted inhibition curve with a large enough effect in the signal ratio, with a control signal flat, not every such curve was filed as active; the % refers to the signal ratio;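 note: reporter cells co-stimulated with 50 nM rosiglitazone agonist during compound treatment; % of control where 0% means no effect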)
Sequence of Peroxisome proliferator-activated receptor gamma (Homo sapiens) (P37231 whole entry, looked up): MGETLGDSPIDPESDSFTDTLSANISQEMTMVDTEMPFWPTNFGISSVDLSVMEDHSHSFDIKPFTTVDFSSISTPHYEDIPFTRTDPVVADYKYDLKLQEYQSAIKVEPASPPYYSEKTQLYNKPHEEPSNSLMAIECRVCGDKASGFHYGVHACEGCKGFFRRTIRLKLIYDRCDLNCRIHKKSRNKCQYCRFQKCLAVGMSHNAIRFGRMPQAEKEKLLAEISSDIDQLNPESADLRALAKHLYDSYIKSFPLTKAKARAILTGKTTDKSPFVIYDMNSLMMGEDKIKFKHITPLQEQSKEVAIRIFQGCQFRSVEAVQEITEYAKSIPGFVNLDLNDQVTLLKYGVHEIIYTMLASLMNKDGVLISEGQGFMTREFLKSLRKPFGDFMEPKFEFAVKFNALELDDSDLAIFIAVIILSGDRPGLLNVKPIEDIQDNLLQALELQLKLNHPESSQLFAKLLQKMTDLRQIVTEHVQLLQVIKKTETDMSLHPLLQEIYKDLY
How it was run: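 HEK293 cells, PPAR-gamma-UAS-bla, 3000/well. Pre-incubation 6-6.5 h, 37 C. Compound titration with rosiglitazone 50 nM final, 16 h. CCF4 dye, 2 h RT, dual-emission fluorescence.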

[3] = molecular target: Vitamin D3 receptor (Homo sapiens) (UniProt P11473); assay: qHTS assay for small molecule agonists of vitamin D receptor signaling (AID 588543);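 note: 0% = DMSO basal and 100% = reference agonist control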
Sequence of Vitamin D3 receptor (Homo sapiens) (P11473 whole entry, looked up): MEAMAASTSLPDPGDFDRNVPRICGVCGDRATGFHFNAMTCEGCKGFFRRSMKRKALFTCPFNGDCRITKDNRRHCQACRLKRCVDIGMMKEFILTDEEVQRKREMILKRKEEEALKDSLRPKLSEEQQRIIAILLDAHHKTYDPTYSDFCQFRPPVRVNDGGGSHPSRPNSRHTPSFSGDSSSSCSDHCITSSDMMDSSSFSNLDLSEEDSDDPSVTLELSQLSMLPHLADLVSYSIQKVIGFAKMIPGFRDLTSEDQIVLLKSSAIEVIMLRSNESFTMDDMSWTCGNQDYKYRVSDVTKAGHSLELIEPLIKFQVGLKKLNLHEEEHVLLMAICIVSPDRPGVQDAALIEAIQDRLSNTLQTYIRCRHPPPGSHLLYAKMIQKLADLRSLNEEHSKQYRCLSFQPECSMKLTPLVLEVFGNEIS
How it was run: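 VDR-UAS-bla HEK293T cells, 2000/well, 2% charcoal-stripped FBS; compound titration 16 h at 37 C; CCF4 beta-lactamase ratio read. Normalized to 50 nM 1-alpha,25-dihydroxyvitamin D3 (100%) and DMSO; Hill fit gives EC50, efficacy.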

[4] = molecular target: Thyroid hormone receptor beta (Homo sapiens) (UniProt P10828); assay: qHTS assay for small molecule agonists of thyroid hormone receptor beta signaling (AID 588545)
Sequence of Thyroid hormone receptor beta (Homo sapiens) (P10828 whole entry, looked up): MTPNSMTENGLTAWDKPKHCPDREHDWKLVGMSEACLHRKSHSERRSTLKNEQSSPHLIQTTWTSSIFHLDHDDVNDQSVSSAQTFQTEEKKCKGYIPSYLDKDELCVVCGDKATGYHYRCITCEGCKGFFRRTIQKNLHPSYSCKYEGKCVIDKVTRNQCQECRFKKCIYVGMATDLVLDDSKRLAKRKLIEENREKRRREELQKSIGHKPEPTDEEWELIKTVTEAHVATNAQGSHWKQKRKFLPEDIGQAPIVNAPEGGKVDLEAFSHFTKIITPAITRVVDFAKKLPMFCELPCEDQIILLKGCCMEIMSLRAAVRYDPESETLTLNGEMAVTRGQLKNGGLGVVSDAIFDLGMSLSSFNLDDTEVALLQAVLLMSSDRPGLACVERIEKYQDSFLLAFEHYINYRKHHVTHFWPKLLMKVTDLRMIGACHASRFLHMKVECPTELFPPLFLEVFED
How it was run: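 Agonist activity was read as beta-lactamase CCF4 fluorescence (405 ex, 460/530 em), scaled between DMSO (0%) and 10 nM T3 (100%), then Hill-fitted for EC50 and efficacy. HEK 293 TR-UAS-bla cells in 2% charcoal/dextran FBS medium were exposed 18 h at 37 C.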

[5] = qHTS assay for small molecule antagonists of retinoid X receptor alpha signaling (AID 588546; active = well fitted inhibition curve with a large enough effect in the signal ratio, with a control signal flat, not every such curve was filed as active; the % refers to the signal ratio; note: potency is the fitted concentration of half-maximal effect;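 for max response: cells stimulated with 9-cis-retinoic acid as agonist; % is set by controls: 0 for no effect and ±100 for the full control effect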); conditions: HEK293T RXRa-UAS-bla, beta-lactamase ratio, antagonist mode; measured here: W530 green channel, cytotoxicity proxy
How it was run: (§1)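 Beta-lactamase reporter inhibition, read as CCF4 fluorescence ratio (ex 405, em 460/530 nm) after 2 h at RT. HEK293T UAS-bla cells, 2500/well, were stimulated with 9-cis-RA at 500 or 100 nM final alongside test compound for 18 h at 37 C.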

[6] = molecular target: Retinoic acid receptor RXR-alpha (Homo sapiens) (UniProt P19793); assay: as above; conditions: HEK293T RXRa-UAS-bla, beta-lactamase ratio, antagonist mode
Sequence of Retinoic acid receptor RXR-alpha (Homo sapiens) (P19793 whole entry, looked up): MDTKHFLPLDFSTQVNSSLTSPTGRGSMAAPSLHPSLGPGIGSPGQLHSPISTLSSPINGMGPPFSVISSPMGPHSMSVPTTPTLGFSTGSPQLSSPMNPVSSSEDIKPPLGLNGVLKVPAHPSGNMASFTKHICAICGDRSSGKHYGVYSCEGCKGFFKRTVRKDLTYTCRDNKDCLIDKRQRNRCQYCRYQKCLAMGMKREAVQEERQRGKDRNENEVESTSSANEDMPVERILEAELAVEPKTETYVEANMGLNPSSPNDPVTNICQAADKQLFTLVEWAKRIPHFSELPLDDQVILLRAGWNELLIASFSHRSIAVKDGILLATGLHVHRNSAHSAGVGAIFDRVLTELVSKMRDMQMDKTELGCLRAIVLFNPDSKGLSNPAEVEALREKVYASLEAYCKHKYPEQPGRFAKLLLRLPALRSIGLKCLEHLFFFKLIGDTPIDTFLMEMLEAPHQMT
How it was run: as §1

[7] = molecular target: Thyroid hormone receptor beta (Homo sapiens) (UniProt P10828); assay: qHTS assay for small molecule antagonists of thyroid hormone receptor beta signaling (AID 588547; active = well fitted inhibition curve with a large enough effect in the signal ratio, with a control signal flat, not every such curve was filed as active; the % refers to the signal ratio; note: potency is the fitted concentration of half-maximal effect;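 for activity change % (negative = inhibition): cells stimulated with 0.4 nM T3 agonist during compound exposure; series mostly up to about 77 µM; % is set by controls: 0 for no effect and ±100 for the full control effect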); conditions: TR-UAS-bla HEK293, beta-lactamase ratio, antagonist mode, 18 h
How it was run: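 TR-UAS-bla GripTite HEK293 cells in 2% charcoal/dextran FBS medium were preincubated 4 h at 37 C, given compound (0.59 nM to 92 uM) plus 0.4 nM T3 (final) for 18 h, then CCF4 for 2 h at RT; Hill fit gave IC50.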

[8] = qHTS assay for small molecule activators of the p53 signaling pathway (AID 651743; active = well fitted activation curve with a large enough effect in the signal ratio, not every such curve was filed as active; the % refers to the signal ratio; note: series mostly up to about 92 µM; % of control where 0% means no effect); conditions: HCT-116 p53RE-bla, beta-lactamase FRET ratio, 16 h; activation: stronger effect = higher value
How it was run: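 Here HCT-116 cells with an integrated p53-responsive beta-lactamase gene were incubated with compounds (16 hours, 37 C) after a 5-hour plating period; beta-lactamase activity was detected as fluorescence intensity via B/G FRET substrate.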

[9] = qHTS assay for environmental chemicals that activate the Aryl hydrocarbon Receptor (AhR) signaling pathway (AID 651777; active = well fitted curve in the direction sought with a large enough effect; an effect the other way counts as inactive or inconclusive; note: % of control where 0% means no effect; nearly all actives have a fitted effect of over 15% in size); conditions: 1A2-DRE human hepatoma cells, luciferase, 24 h; activation: stronger effect = higher value
How it was run: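 Induction of CYP1A2 transcription through AhR is detected by luciferase in 1A2-DRE hepatoma cells. Compounds or DMSO act for 24 hr at 37 C before a 30 min One-Glo step at room temperature.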

[10] = molecular target: Peroxisome proliferator-activated receptor alpha (Homo sapiens) (UniProt Q07869); assay: qHTS assay for small molecule agonists of the peroxisome proliferator-activated receptor alpha (PPARalpha) signaling pathway (AID 651778; active = well fitted curve in the direction sought with a large enough effect; an effect the other way counts as inactive or inconclusive; note: % of control where 0% means no effect); conditions: PathHunter PPARalpha complementation, chemiluminescence, 6 h; max response: stronger effect = higher value
Sequence of Peroxisome proliferator-activated receptor alpha (Homo sapiens) (Q07869 whole entry, looked up): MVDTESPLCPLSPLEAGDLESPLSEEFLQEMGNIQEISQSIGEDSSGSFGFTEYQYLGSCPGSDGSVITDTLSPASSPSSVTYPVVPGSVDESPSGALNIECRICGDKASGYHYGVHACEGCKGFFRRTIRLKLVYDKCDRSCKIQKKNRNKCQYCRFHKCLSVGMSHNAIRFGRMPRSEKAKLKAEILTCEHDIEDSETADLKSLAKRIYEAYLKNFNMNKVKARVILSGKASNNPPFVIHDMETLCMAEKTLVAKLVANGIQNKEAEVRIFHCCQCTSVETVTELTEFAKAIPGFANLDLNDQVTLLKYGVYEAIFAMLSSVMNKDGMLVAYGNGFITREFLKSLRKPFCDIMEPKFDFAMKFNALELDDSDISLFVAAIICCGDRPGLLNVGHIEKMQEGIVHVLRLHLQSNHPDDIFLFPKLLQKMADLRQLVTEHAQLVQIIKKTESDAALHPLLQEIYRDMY
How it was run: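 Cells plated at 2,000/well and held overnight at 37 C, 5% CO2, then compound added by pin tool for 6 hr; after PathHunter detection reagent and 60 min at room temperature, chemiluminescence from enzyme complementation was read.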

[11] = qHTS assay for small molecule agonists of the antioxidant response element (ARE) signaling pathway measured by Nrf2-dependant transcriptional activity - cell viability counter screen (AID 720653; active = well fitted curve in the direction sought with a large enough effect in the repeat runs; an effect the other way counts as inactive or inconclusive; note: % is set by controls: 0 for no effect and ±100 for the full control effect); conditions: ARE-bla HepG2 viability, CellTiter-Glo ATP luminescence, 16 h; max response: stronger effect = lower value
How it was run: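 ARE-bla HepG2 cells (2,000/well) rested 5 hrs at 37C/5% CO2, then exposed to compounds in DMSO for 16 hrs. Viability was read in the same wells as intracellular ATP by luminescence, 30 min at room temperature after reagent addition.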

[12] = qHTS assay for cell viability of the p53RE-bla HCT-116 cell line (AID 743292; active = well fitted curve in the direction sought with a large enough effect; an effect the other way counts as inactive or inconclusive; note: % is set by controls: 0 for no effect and ±100 for the full control effect; nearly all actives have a fitted effect of over 55% in size)
How it was run: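 In this qHTS counter-screen, metabolically competent p53RE-bla HCT-116 cells were counted via their ATP content. Compounds were applied for 16 h at 37 C and luciferase-coupled luminescence was measured.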

[13] = qHTS assay for small molecule activators of the human pregnane X receptor (PXR) signaling pathway (AID 720659; call rule not given here; note: 0% is about no effect)
[14] = qHTS assay for small molecule antagonists of peroxisome proliferator-activated receptor delta signaling (AID 588535); conditions: HEK293T PPARd-UAS-bla, beta-lactamase FRET ratio, 18 h; 460 nm channel;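 note: cells co-treated with a PPAR-delta agonist as stimulator during compound exposure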
How it was run: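 Compounds tested in titration on PPAR-delta-UAS-bla HEK293T cells grown in charcoal/dextran-stripped serum (2%); beta-lactamase activity read via CCF4 emission at 460 and 530 nm.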

[15] = molecular target: Peroxisome proliferator-activated receptor gamma (Homo sapiens) (UniProt P37231); assay: qHTS assay for small molecule agonists of peroxisome proliferator-activated receptor gamma signaling (AID 588536; active = well fitted curve in the direction sought with a large enough effect in the signal ratio, with a control signal flat, not every such curve was filed as active; the % refers to the signal ratio;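 note: 0% = DMSO basal wells and 100% = rosiglitazone at 2 µM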)
How it was run: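 Beta-lactamase reporter read-out: CCF4 fluorescence (ex 405, em 460/530 nm) after 2 h at RT. HEK293 GeneBLAzer cells were treated for 16 h at 37 C. Hill fits gave EC50 and efficacy versus 2 uM rosiglitazone (100%) and DMSO (0%).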

[16] = qHTS assay for small molecule agonists of retinoid X receptor alpha signaling (AID 588544); conditions: HEK293T RXRa-UAS-bla, beta-lactamase reporter, 18 h; 530 nm emission;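 for activation: 0% = DMSO basal wells and 100% = reference agonist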
[17] = molecular target: Retinoic acid receptor RXR-alpha (Homo sapiens) (UniProt P19793); assay: as above
[18] = qHTS assay for small molecule agonists of the antioxidant response element (ARE) signaling pathway measured by Nrf2-dependant transcriptional activity (AID 720636; active = well fitted curve in the direction sought with a large enough effect in the repeat runs; an effect the other way counts as inactive or inconclusive;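 note: HepG2 cells with an ARE-driven luciferase reporter; % of control where 0% means no effect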)
How it was run: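 We exposed ARE-luc HepG2 cells, seeded in assay medium with 1% dialyzed FBS and allowed 6 hr to adhere, to test compounds overnight (16 hr, 37 C) before measuring luciferase with ONE-Glo.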

[19] = qHTS assay for cell viability of HEK293 cells (AID 743288; active = well fitted curve in the direction sought with a large enough effect; an effect the other way counts as inactive or inconclusive; note: % is set by controls: 0 for no effect and ±100 for the full control effect; nearly all actives have a fitted effect of over 50% in size); conditions: ATP luminescence (CellTiter-Glo), 18 h; max response: stronger effect = lower value
How it was run: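 Steps: plate 2,000 parental HEK293 cells per well; incubate ≥5 h, 37 C; add compounds in DMSO; incubate 18 h, 37 C; add CellTiter-Glo; wait 30 min at room temperature; read luminescence.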

[20] = molecular target: Nuclear receptor subfamily 1 group I member 2 (Rattus norvegicus) (UniProt Q9R1A7); assay: qHTS assay for small molecule activators of the rat pregnane X receptor (rPXR) signaling pathway (AID 651751; call rule not given here; note: 0% is about no effect); conditions: rPXR reporter cells, luciferase (One-Glo), 24 h
Sequence of Nuclear receptor subfamily 1 group I member 2 (Rattus norvegicus) (Q9R1A7 whole entry, looked up): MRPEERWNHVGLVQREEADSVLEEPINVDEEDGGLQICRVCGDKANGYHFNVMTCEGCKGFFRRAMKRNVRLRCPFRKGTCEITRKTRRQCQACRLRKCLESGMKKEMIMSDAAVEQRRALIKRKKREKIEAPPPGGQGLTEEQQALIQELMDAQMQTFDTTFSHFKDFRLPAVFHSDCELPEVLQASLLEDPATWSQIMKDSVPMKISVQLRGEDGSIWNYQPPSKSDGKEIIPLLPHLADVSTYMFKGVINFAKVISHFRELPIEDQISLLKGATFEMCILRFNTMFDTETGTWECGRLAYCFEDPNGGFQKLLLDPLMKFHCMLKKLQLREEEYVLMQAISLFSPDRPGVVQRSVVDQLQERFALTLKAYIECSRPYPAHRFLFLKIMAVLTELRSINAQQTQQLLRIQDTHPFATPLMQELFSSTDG

O=c1[nH]sc2ccccc12
Potency [1]: inactive | Potency [2]: inactive | outcome [3]: inactive | Potency [4]: inactive | max response [5]: -44.3% | Potency [6]: 20 µM (active) | Potency [7]: 15.8 µM (active) | activation [8]: -3.28% (inactive) | activation [9]: 2.41% (inactive) | max response [10]: -8.62% (inactive) | max response [11]: -17.7% (inactive) | Potency [12]: inactive | outcome [13]: inactive

O=C(O)CN(CCO)CCN(CC(=O)O)CC(=O)O
Potency [1]: inactive | max response [14]: 6.54% | outcome [15]: inactive | Potency [2]: inactive | outcome [3]: inactive | max response [16]: -15.4% | Potency [17]: inactive | Potency [4]: inactive | max response [5]: -2.45% | activity change % (negative = inhibition) [7]: -8.14% (inactive) | activation [8]: -0.291% (inactive) | activation [9]: -0.73% (inactive) | Potency [18]: inactive | max response [11]: -1.05% (inactive) | max response [19]: -11.1% (inactive) | Potency [12]: inactive | max response [20]: 1.3% (inactive) | outcome [13]: inactive

Cl[Si](Cl)(Cl)c1ccccc1
Potency [1]: inactive | max response [14]: 13.6% | outcome [15]: inactive | Potency [2]: inactive | outcome [3]: inactive | max response [16]: -15.8% | Potency [17]: inactive | Potency [4]: inactive | max response [5]: -7.94% | max response [6]: -5.52% (inactive) | activity change % (negative = inhibition) [7]: -0.0742% (inactive) | activation [8]: -5.69% (inactive) | activation [9]: -0.059% (inactive) | max response [10]: -2.31% (inactive) | Potency [18]: inactive | max response [11]: -8.94% (inactive) | max response [19]: -13.3% (inactive) | Potency [12]: inactive | max response [20]: 1.77% (inactive) | outcome [13]: inactive

O=C(O)CN(CCCN(CC(=O)O)CC(=O)O)CC(=O)O
Potency [1]: 8.91 µM (active) | max response [14]: -69.3% | outcome [3]: inactive | max response [16]: -16.9% | Potency [17]: inactive | Potency [4]: inactive | activation [9]: 0.0297% (inactive) | max response [10]: 0.851% (inactive) | Potency [18]: inactive | max response [11]: -7.74% (inactive) | max response [19]: -11% (inactive) | Potency [12]: inactive | max response [20]: -5.79% (inactive) | outcome [13]: inactive

CN(C)c1nc(=O)n(C2CCC(O)CC2)c(=O)n1C (stereo unspecified)
Potency [1]: inactive | max response [14]: 20.4% | outcome [15]: inactive | Potency [2]: inactive | outcome [3]: inactive | max response [16]: -9.86% | Potency [17]: inactive | Potency [4]: inactive | activity change % (negative = inhibition) [7]: 11.1% (inactive) | activation [8]: 2.9% (inactive) | activation [9]: -0.637% (inactive) | Potency [18]: inactive | max response [11]: 6.16% (inactive) | max response [19]: -7.57% (inactive) | Potency [12]: inactive | max response [20]: -1.79% (inactive) | outcome [13]: inactive

CCCCOC(=O)[C@@H](C)Oc1ccc(Oc2ccc(C(F)(F)F)cn2)cc1
Potency [1]: inactive | max response [14]: 35.2% and 48.6% | outcome [15]: inactive | Potency [2]: inactive | outcome [3]: inactive | max response [16]: -3.89% and -1% | Potency [17]: inactive | Potency [4]: inactive | max response [5]: -5.61% and -1.04% | max response [6]: 9.28% (inactive) and -16% (inactive) | activity change % (negative = inhibition) [7]: 6.28% (inactive) and 7.31% (inactive) | activation [8]: -5.64% (inactive) and -5.4% (inactive) | activation [9]: -0.836% (inactive) and 0.498% (inactive) | max response [10]: -0.0053% (inactive) and -0.638% (inactive) | Potency [18]: inactive | max response [11]: -10.9% (inactive) and -13.9% (inactive) | max response [19]: -10% (inactive) and -13.5% (inactive) | Potency [12]: inactive | max response [20]: -5.37% (inactive) and -2.58% (inactive)

Reference: PubChem BioAssay (NCATS)
